Among all 48,000 compounds or so, about 13,000 (27%) showed an effect of 50% or more. Some of the results follow.
These molecules were tested on Wolbachia pipientis (assay: Anti-Wolbachia Cell-Based Screen). Settings: 5 µM.
Type: functional
Design: scale not given: in the data most compounds retested in dose-response had high values

| Compound | Percent Effect [%] |
| --- | --- |
| Cn1cc(NC(=O)c2cc[nH]n2)cc(Cl)c1=O | -6.664 |
| COCCNC(=O)NC1(c2nc(C)no2)CCCCC1 | -1.61 |
| NC(=O)[C@@H]1Cc2ccccc2CN1S(=O)(=O)N1CCCCCC1 | 103 |
| COC1(CNS(=O)(=O)c2ccccc2Cl)CCSC1 (centres undefined) | -2.993 |
| CC(C(=O)N(Cc1ccc(C#N)cc1)CC(F)(F)F)S(C)(=O)=O (centres undefined) | -0.5778 |
| CCC1(CO)CCCN(c2ncccc2C#N)C1 (centres undefined) | 13.06 |
| CN(Cc1ccsc1)C(=O)CS(=O)(=O)Cc1ccc(Cl)c(Cl)c1 | -4.981 |
| COc1cc(C)c(C2CC(=O)NCc3nc4sccn4c32)cc1C (centres undefined) | -46.51 |
| COCCN(C)C(=O)c1nc2c(s1)CCCN2C | 4.068 |
| N#Cc1ccc(N2CCC3(CCC(=O)N3Cc3ccncc3)CC2)nc1.O=C(O)C(F)(F)F.O=C(O)C(F)(F)F | 101 |
| CNC(=O)c1ccc(C2CN(C(=O)c3cnn(C)c3)CCO2)nc1 (centres undefined) | 109.7 |
| CCC(CC)c1cc(CNC(=O)N2CCCN(C(C)=O)CC2)on1 | -7.46 |
| COc1cc(C)ccc1C(=O)N1C[C@@H](CN(C)CCO)[C@@H](CO)C1 | -2.888 |
| O=C(O)C(F)(F)F.O=S(=O)(C1CC1)N1C[C@H](Oc2ccccn2)[C@H]2OCCC[C@H]21 | 9.296 |
| CC(C(=O)NCc1ccc(-n2cncn2)nc1)n1ccnc1 (centres undefined) | -4.71 |
| Cc1nn(C)c2nc(N(CCN(C)C)CC3CCCO3)sc12 (centres undefined) | 2.651 |
| CC(C)(C)c1n[nH]c(C2CN(CCc3ccncc3)CCO2)n1 (centres undefined) | 18.66 |
| O=C(CN1CCCCC1Cn1cncn1)NCCOc1ccccc1 (centres undefined) | 140 |
| COc1ccc(C(O)CNC(=O)NCc2csc(C)n2)cc1 (centres undefined) | -1.772 |
| O=C(O)C(F)(F)F.c1coc(CN2CCc3onc(Cn4cccc4)c3C2)c1 | -0.2735 |
| CC(=O)N1CCN(CCNS(=O)(=O)c2ccc(F)c(F)c2)CC1 | 114.9 |
| Clc1cncc(N2CCCC2c2nnc3n2CCCCC3)n1 (centres undefined) | 118.9 |
| CCn1ccnc1CNCC1CCN(CC(O)c2ccccc2)CC1 (centres undefined) | -5.873 |
| O=C(c1coc(COc2cccc3cnccc23)n1)N1CCSCC1 | -33.47 |
| Cc1ccc(CN2CCN(Cc3ccncc3)[C@@H]3CS(=O)(=O)C[C@@H]32)cc1 | 9.085 |
| CCn1c(C2CCCN(S(=O)(=O)C3CC3)C2)nn(CCN(C)C)c1=O (centres undefined) | 1.006 |
| CN(C)C(=O)Cc1ccccc1NCc1noc(-c2ccccc2)n1 | 11.76 |

| Compound | Percent Effect [%] |
| --- | --- |
| CN1CCN(C(=O)c2nc3c(o2)CN(C(=O)c2cccnc2)C3)CC1.O=C(O)C(F)(F)F.O=C(O)C(F)(F)F | 7.797 |
| COCc1cn(C2CCN(C(=O)Cc3ccsc3)CC2)nn1 | -0.9661 |
| Cc1nc2c(c(N3C[C@@H](C)[C@@](C)(O)C3)n1)CCC2 | 13.84 |
| CCNc1c(C#N)c(=O)n(C)c(=O)n1C | 7.391 |
| O=C(CN1CCCC1)N1CCCC1c1nc(O)cc(-c2ccccn2)n1 (centres undefined) | 91.97 |
| O=C(O)C(F)(F)F.O=C(O)C(F)(F)F.c1cncc(CN2CCCn3nnc(COCC4CC4)c3C2)c1 | -24.42 |
| O=C(N1CCCC1)N1CC[C@H]2OCC[C@@]2(COc2ncccc2F)C1.O=C(O)C(F)(F)F | -10.69 |
| Cc1cnc(C)c(-c2cc(O)c3c(c2)CN(c2ncccn2)CCO3)n1 | -18.62 |
| CN(C)CCC1CCN(Cc2ccn(C)c(=O)c2)CC1 | 112.8 |
| O=C(O)C(F)(F)F.c1cncc(-c2ccc3c(c2)C2(CC3)CCN(c3nncs3)CC2)c1 | 7.623 |
| O=C(CCc1nccs1)N1CCCC(N2CCNC2=O)C1 (centres undefined) | -19.11 |
| CCc1ccc2nc(NCC(O)CO)cc(C)c2c1 (centres undefined) | -9.237 |
| Cc1cnc(N2CC[C@@H](N3CCOCC3)[C@@H]2Cc2ccncc2)nc1.O=C(O)C(F)(F)F.O=C(O)C(F)(F)F | -9.199 |
| CCn1nc(C)cc1C(=O)N1C[C@@H]2C[C@@H](c3nc(C)cs3)O[C@@H]2C1 | 100.8 |
| Cc1ccc(NC(=O)Nc2cnc(N3CCN(C)CC3)nc2)cc1 | 130.1 |
| COc1c(C2CCCN2C(=O)c2cnn(C)c2C2CC2)c(C)nn1C (centres undefined) | -4.592 |
| O=C(c1ccnc(N2CCOC(C(F)(F)F)C2)c1)N1CCOCC1 (centres undefined) | 126.7 |
| CCOC(=O)CCCNc1nc(C(C)(C)C)nc2c1cnn2C | 0.3135 |
| O=C(NC1CCC1)[C@H]1C[C@@H]2CN(S(=O)(=O)c3ccccc3)C[C@H]1O2 | 5.233 |
| CN(CCNS(C)(=O)=O)CC(c1cccs1)N1CCOCC1 (centres undefined) | -6.912 |
| CCNC(=O)N1CCC(OC)c2ccccc2N(CC(=O)NC)C(=O)C1 (centres undefined) | 67.66 |
| Cc1noc(C)c1CN(C)Cc1csc(-c2ccccc2F)n1 | 6.793 |
| Cn1ccnc1C(=O)N1CCCC1c1ccc(C(=O)N2CCOCC2)s1 (centres undefined) | -4.877 |
| COc1cccc(-c2n[nH]c3c2CN(C(=O)c2ccncc2)CC3)c1 | -11.9 |
| CC(C)OCc1ccccc1CNC(=O)C(C)(C)C | 99.75 |
| CC(C)C1CN(c2cnccn2)CCC(=O)N1Cc1ccc(F)cc1 (centres undefined) | -0.3567 |
| Cc1ccc(NC2CCN(C(=O)c3ccnc(N(C)C)c3)CC2)nn1 | 106.8 |

Reference: ChEMBL document CHEMBL3988442, “University of Dundee, Small-Polar-MMV Screening Library” (2021)
